Screens (PubChem BioAssay)
An excerpt weighted towards active compounds, which were near 10% of everything screened.
HP1b binding inh = HP1-beta chromodomain-methylated histone interaction inhibition; P83916; AlphaScreen HP1-beta / biotin-H3K9me3 peptide binding; Potency, µM (titrated, usually from 114 µM), inactives show top-dose activity change, negative = inhibition, usual class: inhibitors; 390,000 tested, 0.56% active; AID 540317; note: potency is the fitted concentration of half-maximal effect; nearly all actives have a fitted effect of over 70% in size
Target sequence (P83916 whole entry, looked up): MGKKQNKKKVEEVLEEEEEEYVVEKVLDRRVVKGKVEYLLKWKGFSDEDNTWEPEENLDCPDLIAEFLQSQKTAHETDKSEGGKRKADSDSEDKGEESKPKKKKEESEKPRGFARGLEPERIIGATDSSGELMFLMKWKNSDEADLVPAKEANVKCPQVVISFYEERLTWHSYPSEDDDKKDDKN
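Compound inhibition of the preformed complex between 50 nM HP1-beta and 50 nM biotinylated H3K9me3 peptide was read by AlphaScreen. Buffer was PBS pH 7.4 with 0.01% Tween-20. Incubations ran 30 min at room temperature, with 10 ug/mL donor/acceptor beads.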
BAZ2B inh = inhibitors of human BAZ2B bromodomain | AlphaScreen BAZ2B-H3K14Ac peptide displacement | Q9UIF8 | 360,000 tested, 4.4% active | Potency, µM (titrated, usually from 114 µM), inactives show top-dose activity change, negative = inhibition, hits mostly inhibitors; note: potency is the fitted concentration of half-maximal effect; % is set by controls: 0 for no effect and ±100 for the full control effect; nearly all actives have a fitted effect of over 60% in size
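Inhibition is scored as reduced AlphaScreen emission. The BAZ2B/b-H3(5-23)K14Ac complex (50 nM each) in PBS pH 7.4, 0.01% Tween-20 meets compound (up to 110 uM) for 30 min at RT before bead addition.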
G9a block = G9a (human) methyltransferase inhibition. G9a H3K9 monomethylation, AlphaScreen, 2 h. Potency, µM (titrated, usually from 102 µM), inactives show at the highest dose activity, negative = inhibition, hits mostly inhibitors. 350,000 tested, 8.8% active. Q96KQ7; note: potency is the fitted concentration of half-maximal effect; % is set by controls: 0 for no effect and ±100 for the full control effect; nearly all actives have a fitted effect of over 75% in size
Target sequence (Q96KQ7 913-1193 limits assumed): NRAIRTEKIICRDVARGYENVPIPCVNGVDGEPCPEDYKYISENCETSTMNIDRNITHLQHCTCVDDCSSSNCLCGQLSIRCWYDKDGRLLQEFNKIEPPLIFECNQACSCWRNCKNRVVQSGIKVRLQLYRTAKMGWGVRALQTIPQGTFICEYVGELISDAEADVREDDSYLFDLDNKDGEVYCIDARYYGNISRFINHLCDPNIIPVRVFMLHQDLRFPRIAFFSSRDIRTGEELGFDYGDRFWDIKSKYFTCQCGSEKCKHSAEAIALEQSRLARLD
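Enzyme 20 nM + cpd, 15 min RT; add b-H3K9 pep 500 nM / SAM 20 uM; 2 h RT; anti-H3K9me1 Ab 0.5 ug/mL + SA donor / anti-rabbit acceptor beads 20 ug/mL each, 10 min; AlphaScreen read.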
Six1-Eya2 inh = blocks human Six1 binding to Eya2. Q15475+O00167. 360,000 tested, 0.56% active. AlphaScreen GST-Six1/His-Eya2 binding, biochemical; active compounds read low. AID 651725. activity change, % (test concentration not listed); in the data active = activity change below about -65%; inconclusive = mostly about -30% to -63%; note: % is set by controls: 0 for no effect and ±100 for the full control effect
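AlphaScreen with GST-Six1 and His-Eya2 (5X mix: 250 nM and 500 nM), glutathione donor and nickel acceptor beads; buffer 50 mM Tris pH 8.0, 300 mM NaCl, 1 mM TCEP; 1 h at 37 C in the dark.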
CtBP-E1A blk = CtBP/E1A binding inhibition | AlphaScreen GST-E1A/His-CtBP binding, 1536-well; active compounds read low | activity change, % (no concentration beside the values) | 340,000 tested, 0.49% active; in the data active = activity change below about -65%; inconclusive = mostly about -30% to -63%; note: % is set by controls: 0 for no effect and ±100 for the full control effect
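Homogeneous bead-based format: GST-tagged E1A captured on glutathione donor beads, His-tagged CtBP on nickel acceptor beads; compounds precede bead addition by 2 h at 37 °C.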
JMJD2A Tudor inh = inhibitors of human JMJD2A Tudor domain; O75164; AlphaScreen JMJD2A-Tudor / H3K4me3 peptide binding; Potency, µM (top dose mostly 114 µM), without a hit: at the highest dose activity change, negative = inhibition, hits mostly inhibitors; 390,000 tested, 4.4% active; note: potency is the fitted concentration of half-maximal effect; % is set by controls: 0 for no effect and ±100 for the full control effect; nearly all actives have a fitted effect of over 50% in size
An asterisk follows results filed as active; [ ] = dose if it differs, or a comment. Unless noted, calls come from the whole dose curve; as a rule, active = well fitted inhibition curve with a large enough effect; inconclusive = small, poorly fitted or top-dose-only effect; inactive = no such curve, though single readings can be large or run the other way.

Screening COc1ccc(C(=O)Nc2cc(C)on2)cc1[N+](=O)[O-] returned HP1b binding inh 20%, BAZ2B inh 9%, G9a block 48%, Six1-Eya2 inh -1, CtBP-E1A blk 7 and JMJD2A Tudor inh -3%.
Screening O=C1c2ccccc2-c2onc3ccc(NCc4ccco4)c1c23 returned HP1b binding inh inactive, BAZ2B inh 112%, G9a block inactive, Six1-Eya2 inh -85*, CtBP-E1A blk -93* and JMJD2A Tudor inh inconclusive.
Screening Cc1ccc(C2=NN=C(NC(=O)C(F)(F)F)SC2)cc1 returned HP1b binding inh -3%, BAZ2B inh -2%, G9a block 28µM*, Six1-Eya2 inh -11, CtBP-E1A blk -15 and JMJD2A Tudor inh -29%.
CCOC(=O)N1CCN(CCC(=O)c2ccc(Br)cc2)CC1 was read as HP1b binding inh 4%, BAZ2B inh 0%, G9a block 4µM*, Six1-Eya2 inh -3, CtBP-E1A blk 7 and JMJD2A Tudor inh inconclusive.
`c1ccc2c(c1)[nH]c1nc(SCCN3CCOCC3)nnc12` gave HP1b binding inh 18%, BAZ2B inh 6%, G9a block 3.5µM*, Six1-Eya2 inh inconclusive, CtBP-E1A blk inconclusive and JMJD2A Tudor inh 79µM*.
For COCC(=O)N(C)C[C@H]1Oc2cc(C#Cc3cccnc3)ccc2S(=O)(=O)N([C@H](C)CO)C[C@H]1C the results were Six1-Eya2 inh 3 and CtBP-E1A blk -11.
Cc1cccc(-n2c(C)nc3sccc3c2=O)c1 was read as HP1b binding inh 55%, BAZ2B inh 8%, G9a block -9%[0.501 µM], Six1-Eya2 inh 0, CtBP-E1A blk 7 and JMJD2A Tudor inh 0%.
`CCCCCCCCS(=O)CCC(=O)O` (stereo unspecified) gave HP1b binding inh 39%, BAZ2B inh -9%, G9a block 22µM*, Six1-Eya2 inh -1, CtBP-E1A blk 3 and JMJD2A Tudor inh 1%.
CCc1cc2c(s1)c1cnn(Cc3ccccc3F)c(=O)c1n2C was read as JMJD2A Tudor inh 16%.
Cc1cc(Cl)c(OCCOCCN2CCCC(C)C2)c(Br)c1 (stereo unspecified) was read as HP1b binding inh 6%, BAZ2B inh 56µM*, G9a block 16µM*, Six1-Eya2 inh -9, CtBP-E1A blk 3 and JMJD2A Tudor inh inconclusive.
For O=c1cc[nH]c2c1ccc1c(=O)cc[nH]c12 the results were HP1b binding inh 14%, BAZ2B inh -26%, G9a block 45µM*, Six1-Eya2 inh -75*, CtBP-E1A blk -86* and JMJD2A Tudor inh inconclusive.
Screening C/C=C/c1cccc(-c2nc(C(=O)NC3CCCC3)cc3c2[C@@H](CCO)N(S(=O)C(C)(C)C)C3)c1 (stereo partly specified) returned Six1-Eya2 inh -5 and CtBP-E1A blk -8.
For Cc1ccc(C2=NN(C(=O)CSc3nc4ncc(Cl)cc4[nH]3)C(c3ccco3)C2)cc1 (stereo unspecified) the results were HP1b binding inh 11%, G9a block 22µM*, Six1-Eya2 inh 8, CtBP-E1A blk -3 and JMJD2A Tudor inh -18%.
C/C(=C/CCC(C)(O)C1CC[C@@]2(C)[C@@H]3CC=C4[C@@H](CC[C@H](O[C@H]5O[C@@H](CO)[C@H](O)[C@@H](O)[C@@H]5O)C4(C)C)[C@]3(C)C(=O)C[C@]12C)CO[C@@H]1O[C@H](CO)[C@@H](O)[C@H](O)[C@H]1O (stereo partly specified) was read as HP1b binding inh 22%, Six1-Eya2 inh 4, CtBP-E1A blk 2 and JMJD2A Tudor inh -10%.
